{
  "source": "PubChem BioAssay AID651548",
  "about": "(Broad Institute, 2012)",
  "note": "“And” between values parts separate entries of the source, which are not always exact repeats. Identical values can stand only once. In all, about 57,000 compounds went through this assay and about 200 (0.35%) were called active. What follows is part of a selection rich in actives, with near analogues and random picks from the rest. A number with no mark means an inactive call.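 Rule for the calls: active = mean inhibition of replicates at least 50% and every single replicate also reaching 50%; inconclusive = mean inhibition at least 50% but some replicate falls below 50%; inactive = mean inhibition under 50%.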",
  "data": [
    {"molecular_target": "Histone-lysine N-methyltransferase EZH2 (Homo sapiens) (UniProt Q15910)", "sequence (Q15910 whole entry, looked up)": "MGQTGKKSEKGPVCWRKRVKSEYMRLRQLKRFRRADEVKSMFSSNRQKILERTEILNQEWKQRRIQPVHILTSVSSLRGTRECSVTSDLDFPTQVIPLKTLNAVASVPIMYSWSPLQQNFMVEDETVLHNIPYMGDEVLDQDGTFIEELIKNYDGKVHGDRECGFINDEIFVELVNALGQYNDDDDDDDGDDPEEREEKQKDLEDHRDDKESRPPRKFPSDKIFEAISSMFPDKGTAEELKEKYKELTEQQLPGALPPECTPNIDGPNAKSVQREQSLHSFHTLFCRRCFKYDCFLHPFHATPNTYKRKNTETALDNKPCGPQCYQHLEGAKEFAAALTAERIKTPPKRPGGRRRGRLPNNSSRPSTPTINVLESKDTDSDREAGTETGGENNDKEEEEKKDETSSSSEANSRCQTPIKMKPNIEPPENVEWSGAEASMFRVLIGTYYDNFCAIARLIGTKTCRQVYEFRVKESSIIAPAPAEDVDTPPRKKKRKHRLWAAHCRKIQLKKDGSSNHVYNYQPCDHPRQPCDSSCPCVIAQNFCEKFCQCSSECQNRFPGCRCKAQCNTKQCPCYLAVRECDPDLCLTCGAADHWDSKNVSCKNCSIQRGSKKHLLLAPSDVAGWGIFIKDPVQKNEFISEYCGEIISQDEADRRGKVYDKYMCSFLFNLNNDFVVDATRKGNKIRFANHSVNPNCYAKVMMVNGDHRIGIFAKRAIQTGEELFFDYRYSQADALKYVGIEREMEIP", "test": "inhibition of PRC2 H3K27 methylation – biochemical, DELFIA time-resolved fluorescence, single point, primary screen (AID 651548);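 note: dimethyl H3K27 on biotinylated H3 21-44 peptide detected by antibody; plate controls were median neutral control wells for no effect and median positive control wells for full effect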", "conditions": "DELFIA TRF, 1 h, at 12.5 µM, hits give high values", "values": [
      {"smiles": "COc1cccc(NC(=O)Nc2ccc3c(c2)C(=O)N(C)C[C@@H](OC)[C@H](C)CN(CC2CC2)[C@H](C)CO3)c1", "inhibition": "-8.45%"},
      {"smiles": "CCOC(=O)C1CCCN(C(=O)c2c[nH]n3c(=O)c(Cc4ccc(Cl)cc4)c(C)nc23)C1", "note": "(stereo not given)", "inhibition": "11.7%"},
      {"smiles": "O=C(NCC[C@@H]1CC[C@@H](NC(=O)C2CCCC2)[C@H](CO)O1)c1cnccn1", "inhibition": "-12%"},
      {"smiles": "CO[C@H]1CN(C)C(=O)c2cc(NC(=O)Nc3ccccc3F)ccc2OC[C@@H](C)N(CCC(F)(F)F)C[C@@H]1C", "inhibition": "-15.8%"},
      {"smiles": "CO[C@@H]1CN(C)C(=O)c2cc(NC(=O)c3cnccn3)ccc2OC[C@@H](C)N(CC2CC2)C[C@H]1C", "inhibition": "-3.51%"},
      {"smiles": "O=C(N[C@H]1CC[C@@H](CCNS(=O)(=O)c2cccc(Cl)c2)O[C@@H]1CO)c1ccncc1", "inhibition": "4.59%"},
      {"smiles": "C[C@@H]1CN([C@H](C)CO)C(=O)c2cccc(NC(=O)CCCCCC(=O)Nc3ccccc3N)c2O[C@H]1CN(C)Cc1ccc(Oc2ccccc2)cc1", "inhibition": "-2.58%"},
      {"smiles": "CN1CCN(C(=O)C[C@@H]2C[C@@H]3c4cc(NC(=O)c5ccc6c(c5)OCO6)ccc4O[C@@H]3[C@H](CO)O2)CC1", "inhibition": "-2.8%"},
      {"smiles": "O=C(C[C@@H]1C[C@H]2c3cc(NC(=O)CC4CC4)ccc3O[C@H]2[C@@H](CO)O1)NCc1ccc2c(c1)OCO2", "inhibition": "-6.28%"},
      {"smiles": "COc1ccccc1CNC(=O)C[C@H]1C[C@H]2c3cc(NS(=O)(=O)c4ccc(F)cc4)ccc3O[C@H]2[C@@H](CO)O1", "inhibition": "-7.14%"},
      {"smiles": "C[C@@H]1CN([C@@H](C)CO)C(=O)c2cc(Br)cnc2O[C@H]1CN(C)Cc1ccc(-c2ccccc2)cc1", "inhibition": "32.3%"},
      {"smiles": "CCCN(C)C[C@H]1OCCCC[C@@H](C)Oc2ccc(NC(=O)Nc3ccc(F)cc3)cc2C(=O)N([C@@H](C)CO)C[C@H]1C", "inhibition": "18.6%"},
      {"smiles": "C[C@@H]1CN([C@H](C)CO)S(=O)(=O)c2ccc(C#CC3CCCCC3)cc2O[C@H]1CN(C)C(=O)Cc1ccncc1", "inhibition": "-42.6% and -20.9%"},
      {"smiles": "C[C@@H]1CN([C@@H](C)CO)C(=O)c2cc(C#CC3CCCCC3)cnc2O[C@@H]1CN(C)Cc1cncnc1", "inhibition": "-2.95%"},
      {"smiles": "CC(C)NC(=O)N[C@@H]1CC[C@H](CC(=O)NC2Cc3ccccc3C2)O[C@H]1CO", "inhibition": "-19.2%"},
      {"smiles": "CO[C@@H]1CN(C)C(=O)c2cc(NC(=O)C3CCOCC3)ccc2OC[C@@H](C)NC[C@@H]1C", "inhibition": "5.55%"},
      {"smiles": "CO[C@@H]1CN(C)C(=O)c2ccc(NC(=O)C3CCC3)cc2OC[C@H](C)N(C(=O)CN(C)C)C[C@H]1C", "inhibition": "0.087%"},
      {"smiles": "O=C(C[C@@H]1C[C@@H]2c3cc(NC(=O)NC4CCCC4)ccc3O[C@@H]2[C@H](CO)O1)NCC(F)(F)F", "inhibition": "3.2%"},
      {"smiles": "C[C@@H]1CN([C@@H](C)CO)C(=O)c2cc(-c3cccnc3)cnc2O[C@H]1CN(C)Cc1ccc(-c2ccccc2)cc1", "inhibition": "7.86%"},
      {"smiles": "O=C(C[C@@H]1C[C@@H]2c3cc(NC(=O)Nc4ccc(F)cc4)ccc3O[C@@H]2[C@H](CO)O1)NCC(F)(F)F", "inhibition": "-13.1%"},
      {"smiles": "C[C@H](CO)N1C[C@H](C)[C@@H](CN(C)C(=O)c2cccc(F)c2)Oc2cc(-c3cncnc3)ccc2S1(=O)=O", "inhibition": "14.3% and -4.79%"},
      {"smiles": "COCC(=O)N(C)C[C@@H]1Oc2cc(C#CCC(C)C)ccc2S(=O)(=O)N([C@@H](C)CO)C[C@@H]1C", "inhibition": "7.89%"},
      {"smiles": "C[C@@H]1CN([C@@H](C)CO)S(=O)(=O)c2ccc(C#CCC3CCCC3)cc2O[C@@H]1CN(C)C", "inhibition": "-6.13%"},
      {"smiles": "CCCN(C)C[C@H]1Oc2cc(C#CCC3CCCC3)ccc2S(=O)(=O)N([C@@H](C)CO)C[C@@H]1C", "inhibition": "10.9%"},
      {"smiles": "C[C@@H](NC(=O)C[C@@H]1CC[C@H](NC(=O)Cc2ccccn2)[C@H](CO)O1)c1ccccc1", "inhibition": "5.38%"},
      {"smiles": "C[C@H](NC(=O)C[C@H]1C=C[C@@H](NC(=O)C2CCOCC2)[C@@H](CO)O1)c1ccccc1", "inhibition": "3.06%"},
      {"smiles": "O=C(C[C@H]1C=C[C@H](NC(=O)c2cccc(F)c2)[C@@H](CO)O1)NCc1ccc(Oc2ccccc2)cc1", "inhibition": "-0.132%"},
      {"smiles": "Cc1ccc(S(=O)(=O)N[C@@H]2CC[C@H](CCn3cc(-c4cccc(F)c4)nn3)O[C@@H]2CO)cc1", "inhibition": "-11.1%"},
      {"smiles": "O=C(C[C@@H]1C[C@@H]2c3cc(NC(=O)C4CCC4)ccc3O[C@@H]2[C@@H](CO)O1)NCCN1CCCCC1", "inhibition": "-3.85%"},
      {"smiles": "O=C(C[C@@H]1CC[C@H](NC(=O)C2CC2)[C@@H](CO)O1)NCc1ccncc1", "inhibition": "3.36%"},
      {"smiles": "CCC(=O)N1C[C@@H](C)[C@H](OC)CN(C)C(=O)c2ccc(NC(=O)NC(C)C)cc2OC[C@H]1C", "inhibition": "5.57%"},
      {"smiles": "COC(=O)C1=CO[C@@H](O[C@@H]2O[C@H](CO)[C@@H](O)[C@H](O)[C@H]2O)[C@@H]2[C@@H](C)[C@@H](OC(=O)C3=CO[C@@H](O[C@@H]4O[C@H](CO)[C@@H](O)[C@H](O)[C@H]4O)[C@@H]4[C@@H](C)[C@@H](OC(C)=O)C[C@H]34)C[C@H]12", "inhibition": "-4.29%"},
      {"smiles": "O=C(C[C@@H]1C=C[C@H](NC(=O)C2CCOCC2)[C@H](CO)O1)NCc1ccncc1", "inhibition": "7.09%"},
      {"smiles": "CCCCCc1ccc(/C=C/C(=O)Nc2ccccc2C(=O)O)cc1", "inhibition": "61.8% (active)"},
      {"smiles": "COc1cccc(S(=O)(=O)Nc2ccc3c(c2)[C@@H]2C[C@@H](CC(=O)NCc4ccc(Cl)cc4)O[C@H](CO)[C@@H]2O3)c1", "inhibition": "-2.95%"},
      {"smiles": "O=C(C[C@H]1CC[C@H](NC(=O)c2ccncc2)[C@H](CO)O1)Nc1ccccc1", "inhibition": "16.3%"},
      {"smiles": "CN(C)CC(=O)Nc1ccc2c(c1)[C@H]1C[C@@H](CC(=O)NCc3ccccn3)O[C@@H](CO)[C@H]1O2", "inhibition": "-17%"},
      {"smiles": "CCC(=O)N(C)C[C@H]1Oc2cc(C#CC3CC3)ccc2S(=O)(=O)N([C@H](C)CO)C[C@H]1C", "inhibition": "-6.49%"},
      {"smiles": "CO[C@@H]1CN(C)C(=O)c2cc(NC(C)=O)ccc2OC[C@@H](C)N(C(=O)NC2CCCCC2)C[C@H]1C", "inhibition": "3.91%"},
      {"smiles": "COc1ccccc1-c1cccc(-c2nc(C(=O)N3CCN(C)CC3)cc3c2[C@H](CCO)N([S@@](=O)C(C)(C)C)C3)c1", "inhibition": "1.13%"}
    ]}
  ]
}
